Among the test systems are HUNK; ICK; IGF1R; INSRR; INSR; IRAK1; IRAK3; IRAK4; ITK; KIT-autoinhibited.
What all share (conditions): concentration: 1 μM, replicates: in singlicate; n = 1
A further assay deals with T1, IKK-alpha.
T1 construct: gene CHUK

The test system of another assay is T2, IKK-beta.
T2 construct: gene IKBKB

The test system of the next assay is T3, IKK-epsilon.
T3 construct: gene IKBKE

Assay [1] deals with JAK1(JH1domain-catalytic).
Assay [2] relates to JAK1(JH2domain-pseudokinase).
Assay [3] relates to JAK2(JH1domain-catalytic).
Assay [4] concerns JAK3(JH1domain-catalytic).
A further assay relates to T4, JNK1.
T4 construct: gene MAPK8

Another assay concerns T5, JNK2.
T5 construct: gene MAPK9

Another assay relates to T6, JNK3.
T6 construct: gene MAPK10

This is an account of results in publication PMC5540273 (PLoS ONE, 2017).

SMILES strings stand for the structures.
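Note: KINOMEscan kinase panel screen.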

As for `Cc1cccc(-c2nc(Nc3cccc(C(N)=O)c3)c3ccccc3n2)n1` [GW876019], the “%Inh” value amounted to 44% in the assay on HUNK; 0% with ICK; 4% in the assay on IGF1R; 0% in the assay on IKK-alpha; 0% in the assay on IKK-beta; 0% in the assay on IKK-epsilon. In addition, the “%Inh” value with INSRR worked out at 0%; with INSR, 0%; in the assay on IRAK1 it was 14%; in the assay on IRAK3, 10%; in the assay on IRAK4, 4%; in the assay on ITK, 8%. Also, the “%Inh” value is on record as 0% in [1]; 78% in [2]; 12% in assay [3]; 15% in [4]; 0% in the assay with JNK1; 0% with JNK2. Also, the “%Inh” value with JNK3 came out at 0%; in the assay on KIT-autoinhibited, 10%.
In the case of `CC(=O)Nc1nc2cnc(Nc3cc(NC(=O)c4cccc(CCC#N)c4)ccc3C)nc2s1`, the “%Inh” value in the assay with HUNK worked out at 0%; in the assay with ICK, 0%; with IGF1R, 0%; in the assay on IKK-alpha, 10%; in the assay with IKK-beta, 0%; in the assay on IKK-epsilon, 33%. Further, the “%Inh” value in the assay with INSRR worked out at 0%; with INSR, 34%; in the assay with IRAK1, 19%; in the assay on IRAK3, 21%; in the assay with IRAK4, 15%; in the assay with ITK, 3%. The “%Inh” value in assay [1] is given as 3%; in assay [2], 9%; in assay [3] it was 22%; in assay [4], 0%; with JNK1, 0%; with JNK2, 0%. The “%Inh” value in the assay with JNK3 stood at 0%; in the assay on KIT-autoinhibited it was 11%.
`COc1cc2ncn(-c3cc(OCC4CCCO4)c(C(N)=O)s3)c2cc1OC` (centres unmarked) [GSK204607]: the “%Inh” value is 0% in the assay with HUNK; 0% with ICK; 6% with IGF1R; 0% in the assay on IKK-alpha; 0% in the assay with IKK-beta; 24% with IKK-epsilon. The “%Inh” value was determined as 0% in the assay on INSRR; 0% in the assay with INSR; 0% in the assay on IRAK1; 0% with IRAK3; 0% with IRAK4; 5% with ITK. The “%Inh” value is 0% in assay [1]; 0% in assay [2]; 1% in [3]; 0% in assay [4]; 0% in the assay with JNK1; 17% in the assay with JNK2. The results for the “%Inh” value with JNK3 and in the assay with KIT-autoinhibited were 7% and 0%, respectively.
For the compound `Cc1ccccc1-n1cnc2c(N)ncnc21` [SKF-97510], the “%Inh” value stood at 1% in the assay with HUNK; 0% with ICK; 0% in the assay with IGF1R; 0% in the assay with IKK-alpha; 0% in the assay on IKK-beta; 0% in the assay on IKK-epsilon. The “%Inh” value in the assay on INSRR was determined as 0%; in the assay with INSR it was 0%; in the assay on IRAK1 it was 0%; with IRAK3, 0%; in the assay on IRAK4, 0%; in the assay on ITK, 1%. For the same compound, the “%Inh” value in [1] is 5%; in assay [2], 0%; in [3] it was 0%; in assay [4], 0%; in the assay on JNK1, 0%; in the assay with JNK2, 0%. The “%Inh” value with JNK3 and in the assay on KIT-autoinhibited was 0% throughout.
As to `Cl.Oc1ccc(-c2nc(-c3ccccc3)[nH]c2-c2ccncc2)cc1` [SB-428218], the “%Inh” value in the assay on HUNK worked out at 42%; in the assay with ICK, 3%; in the assay on IGF1R, 8%; in the assay on IKK-alpha it was 0%; in the assay with IKK-beta, 0%; with IKK-epsilon, 12%. For the same compound, the “%Inh” value in the assay with INSRR was determined as 0%; in the assay with INSR it was 3%; with IRAK1, 33%; in the assay on IRAK3, 0%; with IRAK4, 18%; in the assay on ITK it was 10%. In addition, the “%Inh” value in assay [1] is listed as 4%; in assay [2], 36%; in assay [3], 0%; in assay [4] it was 0%; in the assay with JNK1, 2%; in the assay with JNK2, 0%. For the same compound, the “%Inh” value with JNK3 was 0%; in the assay with KIT-autoinhibited it was 18%.
Take `CCCc1ccc(S(=O)(=O)NC2CCN(c3ccnc(Nc4ccc(F)cc4)n3)C2)cc1` (centres unmarked) [GSK1379715]: the “%Inh” value is given as 5% in the assay on HUNK; 0% in the assay with ICK; 0% in the assay on IGF1R; 33% in the assay on IKK-alpha; 36% in the assay with IKK-beta; 0% with IKK-epsilon. Further, the “%Inh” value came to 0% in the assay with INSRR; 1% with INSR; 36% with IRAK1; 0% in the assay on IRAK3; 16% in the assay on IRAK4; 6% in the assay on ITK. For the same compound, the “%Inh” value in assay [1] is listed as 18%; in [2] it was 0%; in [3], 52%; in [4] it was 0%; in the assay on JNK1, 24%; in the assay with JNK2 it was 21%. The “%Inh” value was 9% in the assay with JNK3 and 0% in the assay on KIT-autoinhibited.
Take `Cn1ccc2ncnc(Oc3cccc(C(=O)Nc4ccccc4)c3)c21`: the “%Inh” value with HUNK was found to be 0%; in the assay on ICK, 8%; in the assay with IGF1R, 2%; in the assay with IKK-alpha, 22%; in the assay with IKK-beta, 15%; in the assay with IKK-epsilon, 7%. Moreover, the “%Inh” value in the assay on INSRR was 0%; with INSR, 16%; in the assay on IRAK1 it was 0%; in the assay on IRAK3, 0%; in the assay with IRAK4 it was 8%; with ITK it was 0%. Besides, the “%Inh” value in [1] is on record as 7%; in assay [2] it was 27%; in assay [3], 12%; in [4], 0%; in the assay with JNK1 it was 16%; with JNK2, 0%. In addition, the “%Inh” value in the assay with JNK3 and in the assay with KIT-autoinhibited was 0% in each case.
On to `Cc1cccc(-c2cc(Nc3ccncc3)c3ccccc3n2)n1` [GSK223675], for which the “%Inh” value is given as 0% in the assay with HUNK; 11% in the assay on ICK; 0% in the assay on IGF1R; 0% in the assay on IKK-alpha; 0% with IKK-beta; 36% in the assay on IKK-epsilon. Also, the “%Inh” value with INSRR is on record as 0%; with INSR, 14%; in the assay on IRAK1, 15%; in the assay on IRAK3, 0%; with IRAK4, 13%; in the assay on ITK, 0%. For the same compound, the “%Inh” value in [1] came to 11%; in assay [2] it was 5%; in [3], 100%; in assay [4] it was 0%; in the assay with JNK1, 11%; with JNK2, 27%. For the same compound, the “%Inh” value in the assay on JNK3 stood at 15%; with KIT-autoinhibited, 0%.
Take `O=C1NC(=O)C(N2CCc3ccccc32)=C1c1ccccc1Cl` [SB-373598]: the “%Inh” value with HUNK is recorded as 13%; in the assay on ICK, 17%; with IGF1R, 29%; in the assay with IKK-alpha, 98.1%; in the assay on IKK-beta it was 20%; with IKK-epsilon, 30%. The “%Inh” value in the assay on INSRR came out at 2%; in the assay on INSR, 23%; in the assay with IRAK1, 0%; in the assay with IRAK3, 9%; in the assay on IRAK4, 7%; in the assay with ITK it was 10%. For the same compound, the “%Inh” value in assay [1] was determined as 3%; in [2], 0%; in assay [3], 0%; in [4], 40%; in the assay with JNK1 it was 7%; in the assay on JNK2, 6%. In addition, the “%Inh” value in the assay on JNK3 was determined as 5%; in the assay on KIT-autoinhibited, 0%.
On to `Fc1cc(Cl)ccc1Nc1ccnc2cc(I)ccc12` [GW551191], for which the “%Inh” value in the assay with HUNK was 45%; in the assay on ICK, 1%; in the assay on IGF1R, 6%; in the assay with IKK-alpha it was 1%; in the assay with IKK-beta, 11%; in the assay with IKK-epsilon, 19%. Also, the “%Inh” value in the assay on INSRR was 0%; in the assay with INSR it was 0%; in the assay with IRAK1 it was 32%; in the assay with IRAK3, 11%; with IRAK4 it was 14%; with ITK it was 13%. Also, the “%Inh” value was found to be 0% in assay [1]; 0% in assay [2]; 1% in assay [3]; 0% in [4]; 18% in the assay on JNK1; 29% with JNK2. The “%Inh” value in the assay on JNK3 stood at 10%; in the assay with KIT-autoinhibited it was 0%.
